# In the library only some 32% were active in any assay of this set; here they are far more common.
# PostGolgi ctrl = growth inhibition of yeast control strain, primary screen, counter-screen for post-Golgi transport modulator project. efflux-deficient yeast background strain, growth absorbance A615, 16 h. inhibition, % at 10 µM. hit rate 5% among 98,000. AID 738, 2007
# CYP2C9 inh = blockers of cytochrome P450 2C9 activity – biochemical, luminescence, ADME assay, primary screen; P11712; CYP2C9 Supersomes, luciferin-H conversion; inhibition, % at 5 µM; hit rate 20% among 96,000;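 active = blocking of liver enzyme CYP2C9 beyond about 50% at 5 µM, limit read from the data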
# CYP2C19 activ = human CYP2C19 activators, primary screen, biochemical, luminescence; AID 1025, 2008; 96,000 tested, under 10 active; Cytochrome P450 2C19 (Homo sapiens), P33261; activation factor at 5 µM; recombinant CYP2C19, luciferin-H EGE luminescence; stronger effect = higher value; 0 = fully inhibited enzyme, 1 = untreated enzyme;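 active = activation factor of at least 2 at 5 µM in the primary screen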;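 note: 0 = wells with 2.5 mM tranylcypromine and 1 = vehicle-only wells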
# Target sequence (P33261 whole entry, looked up): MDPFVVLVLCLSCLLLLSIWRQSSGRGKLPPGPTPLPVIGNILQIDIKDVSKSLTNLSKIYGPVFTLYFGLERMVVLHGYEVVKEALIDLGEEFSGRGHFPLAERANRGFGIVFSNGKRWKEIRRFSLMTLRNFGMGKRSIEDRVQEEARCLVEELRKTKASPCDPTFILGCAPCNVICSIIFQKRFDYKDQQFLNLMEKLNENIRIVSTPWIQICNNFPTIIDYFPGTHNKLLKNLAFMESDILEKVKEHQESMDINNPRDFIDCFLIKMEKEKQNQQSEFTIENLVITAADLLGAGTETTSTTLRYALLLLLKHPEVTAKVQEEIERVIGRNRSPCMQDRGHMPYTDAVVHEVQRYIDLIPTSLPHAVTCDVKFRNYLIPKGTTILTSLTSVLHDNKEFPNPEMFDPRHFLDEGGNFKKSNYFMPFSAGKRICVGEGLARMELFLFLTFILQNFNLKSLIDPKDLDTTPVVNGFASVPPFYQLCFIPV
# CYP2C19 inhib = blockers of cytochrome P450 2C19 activity – biochemical, luminescence, ADME assay, primary screen | inhibition, % at 5 µM | hit rate 21% among 96,000 | AID 778, 2007 | P33261 | CYP2C19 Supersomes, luciferin-H EGE luminescence, 30 min;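 active = CYP2C19 inhibition above a set limit at 5 µM in the primary screen, cut at about 50% in these data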;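 note: plate controls were negative control wells for no effect and 2.5 mM tranylcypromine positive control for full effect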
# CYP2C9 activ = human CYP2C9 activators, primary screen, biochemical, luminescence | activation factor at 5 µM | hit rate 1.4% among 96,000 | AID 1024, 2008 | recombinant CYP2C9, luciferin-H conversion; stronger effect = higher value; factor 1 = untreated enzyme, 0 = blocked | Cytochrome P450 2C9 (Homo sapiens), P11712;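 active = activation factor of 2 or more for CYP2C9 at a 5 µM dose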;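 note: 0 = sulfaphenazole-blocked wells and 1 = vehicle-only wells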
# PostGolgi yeast = phenotypic screen on post-Golgi transport, primary screen; post-Golgi transport phenotypic cell assay; inhibition, % at 10 µM; hit rate 0.9% among 98,000;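 note: yeast cells grown in 1536-well plates; yeast grown about 18 h at 30C before absorbance read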
# The depositor's hits bear a star; . = not tested or not shown. Cut-off read from the data, not from the text of the source, unless noted: active = inhibition above about 30%; inactive = the rest.
SMILES,PostGolgi ctrl,CYP2C9 inh,CYP2C19 activ,CYP2C19 inhib,CYP2C9 activ,PostGolgi yeast
O=C1c2ccccc2C(=O)N1Cc1nc2ccccc2c(=O)n1-c1ccc(Br)cn1,26,42,1.1,-7,0.6,-9
O=C(c1cc(-c2ccc(Cl)cc2)n(-c2ccc(Cl)cc2Cl)n1)N1CCOCC1,33*,36,0.7,34,0.6,6
COCCOC(=O)c1c(N)n(Cc2ccc(OC)cc2)c2nc3ccccc3nc12,8,83*,0.4,64*,0.2,9
c1ccc2c(NC3=NCCS3)cccc2c1,5,20,0.6,44,0.8,0
CN1C2CCC1CC(OC(=O)c1cc(Cl)cc(Cl)c1)C2 (configuration not stated),-5,-9,0.9,10,1.1,21
COCCCn1c(N)c(C(=O)OCCOC)c2nc3ccccc3nc21,6,50,0.6,37,0.5,-11
COc1ccc(OCC(=O)N2CCN(CC3CC4C=CC3C4)CC2)cc1 (configuration not stated),16,8,1,2,0.9,23
CC(C(=O)N1CCC2(CC1)OCCO2)C1Sc2ccccc2NC1=O (configuration not stated),12,13,0,95*,0.9,7
O=C(C1CC(c2ccc(F)cc2)=NO1)N1CCC2(CC1)OCCO2 (configuration not stated),6,-8,0.1,94*,1.1,4
O=C(CCn1c(=O)oc2ccccc21)N1CCC2(CC1)OCCO2,2,-9,0.6,44,1.1,4
C=CCn1c(O)c(C=Nc2ccc(OC)cc2C)c(=O)[nH]c1=O,6,12,0.9,12,0.9,-2
CN1C(=O)N(C)C(=O)C2(Cc3cc(N)ccc3N3CCN(c4ccccc4F)CC32)C1=O (configuration not stated),3,39,0.6,44,0.6,0
O=c1c2ccccc2nc(-c2ccccc2)n1-c1cccnc1,5,-10,1.2,-16,1.1,12
Clc1cccc(CN2CCCCC2c2cccnc2)c1 (configuration not stated),.,54*,0.1,95*,0.5,.
O=S1(=O)CC2(N3CCOCC3)CCCCC21 (configuration not stated),1,-11,1.1,-8,1.1,3
CC(=O)c1cccc(OCC(O)CN2CC=C(c3ccccc3)CC2)c1 (configuration not stated),4,51*,0.4,55*,0.5,0
CC(C)CNC(=O)c1c(N)n(Cc2ccco2)c2nc3ccccc3nc12,55*,30,1,0,0.7,3
CC(C)n1nnnc1CN1CCN(C)CC1,2,-9,0.9,7,1.1,2
CCN(CC)c1ccc(CN2CC=C(c3ccc(F)cc3)CC2)cc1,22,-10,0.7,27,1.1,60*
COc1ccccc1OCCCn1cc(C(=O)c2ccco2)c2ccccc21,49*,96*,0,98*,0,-8
C=Cn1ccnc1P(=S)(c1ccn(C)c1)c1nccn1C=C,1,-14,1.1,-9,1.1,-4
CCCNC(=O)c1c(N)n(Cc2ccco2)c2nc3ccccc3nc12,22,33,1.1,-9,0.7,-1
CN1CCN(Cc2ccc(Br)s2)CC1,6,-22,1,0,1.2,4
CCOC(=O)C(O)(c1cn(C)c2ccccc12)C(F)(F)F (configuration not stated),1,-164,0.9,9,2.6*,-2
CCOC(=O)C(C)(CC)NC(=O)CSP(=S)(OCC)OCC (configuration not stated),-4,91*,0,98*,0.1,-2
COC(=O)C(O)(c1c(C)[nH]c2ccccc12)C(F)(F)F (configuration not stated),3,-2,0.6,39,1,-8
COc1ccccc1N1CCN(Cc2cc(C)c(C)cc2O)CC1,-4,-110,0.2,79*,2.1*,5
O=c1cccc2n1CC1CC2CN(S(=O)(=O)c2ccccc2)C1 (configuration not stated),3,-8,1,-3,1.1,43*
